Experimental data reported in PubChem BioAssay AID1159580 (chemical genetic matrix, 2015).
Screen size: about 5,500 compounds; about 2,000 (36%) were called active. Another 18% or so got no clear call; they are omitted. Cut-off read from the data, not from the text of the source: active = normalized growth mostly below about 0.91 (no sharp cut-off); inconclusive = no clear call, values can overlap the other calls; inactive = mostly above about 0.92. This is one part of the list.

Assay: chemical genetic growth profiling, strain panel (AID 1159580);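 note: tested at 20 µM; growth read once vehicle control cultures reached saturation at 30 °C; 1 = growth at the plate median or of vehicle wells; lower values mean less growth of the strain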
Details: growth OD

Measured: normalized growth

CN[C@@H]1C(OC2[C@H](O[C@H]3[C@H](O)[C@@H](O)[C@H](N=C(N)N)[C@@H](O)[C@@H]3N=C(N)N)OC(C)[C@]2(O)CO)OC(CO)C(O)C1O (stereo partly drawn)
inactive: S. cerevisiae deletion strains, locus YKL009W, strain mrt4, hits give low values 0.975 | S. cerevisiae deletion strains, locus YKL068W, hits give low values 0.991 | S. cerevisiae deletion strains, locus YKL085W, strain MDH1 (second series), hits give low values 1.01 | S. cerevisiae deletion strains, locus YKL085W, strain MDH1, hits give low values 1.01 | S. cerevisiae deletion strains, locus YKL160W, strain elf1, hits give low values 1 | S. cerevisiae deletion strains, locus YKL190W, strain CNB1, hits give low values 0.998 | S. cerevisiae deletion strains, locus YKR001C, strain vps1, hits give low values 0.981 | S. cerevisiae deletion strains, locus YKR026C, strain gcn3, hits give low values 0.992 | S. cerevisiae deletion strains, locus YKR091W, strain srl3, hits give low values 0.998 | S. cerevisiae deletion strains, locus YLL001W, strain dnm1, hits give low values 0.995 | S. cerevisiae deletion strains, locus YLL026W, hits give low values 0.998 | S. cerevisiae deletion strains, locus YLL041C, strain sdh2, hits give low values 1.01 | S. cerevisiae deletion strains, locus YLR027C, strain aat2, hits give low values 1 | S. cerevisiae deletion strains, locus YLR039C, strain RIC1, hits give low values 1.01 | S. cerevisiae deletion strains, locus YLR058C, strain SHM2, hits give low values 0.985 | S. cerevisiae deletion strains, locus YLR102C, strain apc9, hits give low values 0.976 | S. cerevisiae deletion strains, locus YLR113W, strain HOG1, hits give low values 1.06 | S. cerevisiae deletion strains, locus YLR221C, strain rsa3, hits give low values 1.02 | S. cerevisiae deletion strains, locus YLR258W, strain gsy2, hits give low values 1.01 | S. cerevisiae deletion strains, locus YLR262C, strain YPT6 (second series), hits give low values 1 | S. cerevisiae deletion strains, locus YLR262C, strain YPT6, hits give low values 1.01 | S. cerevisiae deletion strains, locus YLR268W, strain sec22, hits give low values 0.985 | S. cerevisiae deletion strains, locus YLR320W, strain mms22, hits give low values 1.03 | S. cerevisiae deletion strains, locus YLR330W, strain CHS5, hits give low values 0.991 | S. cerevisiae deletion strains, locus YLR342W, strain FKS1 (second series), hits give low values 1.04 | S. cerevisiae deletion strains, locus YLR342W, strain FKS1, hits give low values 1 | S. cerevisiae deletion strains, locus YLR357W, strain rsc2, hits give low values 0.962 | S. cerevisiae deletion strains, locus YLR370C, strain arc18, hits give low values 1.01 | S. cerevisiae deletion strains, locus YLR371W, strain rom2, hits give low values 0.973 | S. cerevisiae deletion strains, locus YLR384C, strain iki3, hits give low values 0.997 | S. cerevisiae deletion strains, locus YLR418C, strain cdc73, hits give low values 0.954 | S. cerevisiae deletion strains, locus YML016C, strain PPZ1, hits give low values 0.993 | S. cerevisiae deletion strains, locus YML032C, strain rad52, hits give low values 0.988 | S. cerevisiae deletion strains, locus YML120C, strain ndi1, hits give low values 0.99 | S. cerevisiae deletion strains, locus YML124C, strain tub3, hits give low values 0.972 | S. cerevisiae deletion strains, locus YMR058W, strain fet3, hits give low values 1.01 | S. cerevisiae deletion strains, locus YMR078C, strain ctf18, hits give low values 0.959 | S. cerevisiae deletion strains, locus YMR125W, strain sto1, hits give low values 0.997 | S. cerevisiae deletion strains, locus YMR129W, hits give low values 1 | S. cerevisiae deletion strains, locus YMR205C, strain PFK2, hits give low values 0.995 | S. cerevisiae deletion strains, locus YMR223W, strain ubp8, hits give low values 0.961 | S. cerevisiae deletion strains, locus YMR231W, strain pep5, hits give low values 1.01 | S. cerevisiae deletion strains, locus YMR263W, strain SAP30, hits give low values 0.979 | S. cerevisiae deletion strains, locus YMR307W, strain GAS1, hits give low values 1.1 | S. cerevisiae deletion strains, locus YNL067W, strain RPL9B, hits give low values 0.976 | S. cerevisiae deletion strains, locus YNL071W, strain lat1, hits give low values 1.01 | S. cerevisiae deletion strains, locus YNL183C, strain NPR1, hits give low values 0.99 | S. cerevisiae deletion strains, locus YNL209W, strain ssb2, hits give low values 0.996 | S. cerevisiae deletion strains, locus YNL233W, strain BNI4, hits give low values 0.976 | S. cerevisiae deletion strains, locus YNL248C, strain rpa49, hits give low values 1.02 | S. cerevisiae deletion strains, locus YNL250W, strain rad50, hits give low values 0.975 | S. cerevisiae deletion strains, locus YNL271C, strain bni1, hits give low values 0.975 | S. cerevisiae deletion strains, locus YNL298W, strain CLA4, hits give low values 0.977 | S. cerevisiae deletion strains, locus YNL307C, strain MCK1, hits give low values 0.976 | S. cerevisiae deletion strains, locus YNL322C, strain KRE1 (second series), hits give low values 0.993 | S. cerevisiae deletion strains, locus YNL322C, strain KRE1, hits give low values 0.998 | S. cerevisiae deletion strains, locus YNR049C, strain mso1, hits give low values 1 | S. cerevisiae deletion strains, locus YNR052C, strain pop2, hits give low values 0.972 | S. cerevisiae deletion strains, locus YOL012C, strain htz1 1 | S. cerevisiae deletion strains, locus YOL147C, strain pex11, hits give low values 0.982 | S. cerevisiae deletion strains, locus YOR001W, strain rrp6, hits give low values 1 | S. cerevisiae deletion strains, locus YOR061W, strain CKA2, hits give low values 0.991 | S. cerevisiae deletion strains, locus YOR069W, strain VPS5, hits give low values 0.993 | S. cerevisiae deletion strains, locus YOR070C, strain gyp1, hits give low values 1.01 | S. cerevisiae deletion strains, locus YOR080W, strain dia2, hits give low values 0.996 | S. cerevisiae deletion strains, locus YOR083W, strain WHI5, hits give low values 0.998 | S. cerevisiae deletion strains, locus YOR106W, strain vam3, hits give low values 1.05 | S. cerevisiae deletion strains, locus YOR136W, strain idh2, hits give low values 0.976 | S. cerevisiae deletion strains, locus YOR144C, strain elg1, hits give low values 0.984 | S. cerevisiae deletion strains, locus YOR184W, strain ser1, hits give low values 0.978 | S. cerevisiae deletion strains, locus YOR231W, strain MKK1, hits give low values 1.04 | S. cerevisiae deletion strains, locus YOR265W, strain rbl2, hits give low values 0.998 | S. cerevisiae deletion strains, locus YOR270C, strain vph1, hits give low values 1.07 | S. cerevisiae deletion strains, locus YOR290C, strain snf2, hits give low values 1.02 | S. cerevisiae deletion strains, locus YOR316C, strain cot1, hits give low values 0.976 | S. cerevisiae deletion strains, locus YPL051W, strain arl3, hits give low values 1.01 | S. cerevisiae deletion strains, locus YPL055C, strain LGE1, hits give low values 1.01 | S. cerevisiae deletion strains, locus YPL078C, strain atp4, hits give low values 1 | S. cerevisiae deletion strains, locus YPL106C, strain sse1, hits give low values 1.02 | S. cerevisiae deletion strains, locus YPL240C, strain hsp82, hits give low values 0.993 | S. cerevisiae deletion strains, locus YPL241C, strain CIN2, hits give low values 0.998 | S. cerevisiae deletion strains, locus YPL256C, strain CLN2, hits give low values 1.06 | S. cerevisiae deletion strains, locus YPR119W, strain clb2, hits give low values 0.971 | S. cerevisiae deletion strains, locus YPR141C, strain kar3, hits give low values 0.972 | S. cerevisiae deletion strains, locus YPR163C, strain tif3, hits give low values 0.971 | S. cerevisiae deletion strains, locus YPR167C, strain met16, hits give low values 0.97 | S. cerevisiae deletion strains, strain wtn01, hits give low values 0.975 | S. cerevisiae strains, strain wild type, hits give low values 0.999
